These results are taken from PubChem BioAssay.

SMILES strings stand for the structures. Several values for one entry are separate records, joined by “and”; a condition that tells them apart may be missing. Equal values may be shown once. Activity calls are given as the source filed them. Rule as the data show it, unless noted: active = inhibition above about 80%; inactive = the rest.

The first assay can be described thus: HD-MB03 medulloblastoma cell growth inhibition, synergistic combos for chromothripsis tumors, BGB or cisplatin IC20 combos (AID 1671455; in the data active = inhibition above about 83%;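 also: 0% = vehicle DMSO and 100% = high DMSO as cytotoxic control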). Particulars: HD-MB03 medulloblastoma cells, at 0.5 µM, stronger effect = higher value.
Take `CC(=O)OCC(CCn1cnc2cnc(N)nc21)COC(C)=O`: the inhibition was -9.43% (inactive).
Consider `S=c1nc[nH]c2nc[nH]c12`, for which the inhibition is -4.55% (inactive) and -3.29% (inactive) and -17.6% (inactive).
For the compound `COc1c(N2CCNC(C)C2)c(F)cc2c(=O)c(C(=O)O)cn(C3CC3)c12` (stereo unspecified), the inhibition is -13.9% (inactive) and 3.18% (inactive).
The same measure, in the same setting: the value for `CC1COc2c(N3CCN(C)CC3)c(F)cc3c(=O)c(C(=O)O)cn1c23` (stereo unspecified) was -17.7% (inactive) and 0.8% (inactive) and 1.26% (inactive); that for `O=C1c2c(O)ccc(O)c2C(=O)c2c(NCCNCCO)ccc(NCCNCCO)c21` was 88% (active).
In the case of `CS(=O)(=O)OCCCCOS(C)(=O)=O`, the inhibition was -10.8% (inactive) and -1.12% (inactive).
`O=C(O)CCCc1ccccc1`: the inhibition is -7.96% (inactive).

The assay is the same for the next values; noted with them: HD-MB03 medulloblastoma cells, measured here: combo with BGB at IC20, at 0.5 µM, stronger effect = higher value.
Take `CC(=O)OCC(CCn1cnc2cnc(N)nc21)COC(C)=O`: the inhibition was -6.57%.
As for `S=c1nc[nH]c2nc[nH]c12`, the inhibition is -4.3% and -15.6% and -16.3%.
Turning to `COc1c(N2CCNC(C)C2)c(F)cc2c(=O)c(C(=O)O)cn(C3CC3)c12` (stereo unspecified), the inhibition was -14.1% and 5.19%.
On to `CC1COc2c(N3CCN(C)CC3)c(F)cc3c(=O)c(C(=O)O)cn1c23` (stereo unspecified), for which the inhibition is -22% and -1.41% and -0.426%.
Regarding `O=C1c2c(O)ccc(O)c2C(=O)c2c(NCCNCCO)ccc(NCCNCCO)c21`, the inhibition was 86.5%.
Turning to `CS(=O)(=O)OCCCCOS(C)(=O)=O`, the inhibition was -20.4% and -4.59%.
As for `O=C(O)CCCc1ccccc1`, the inhibition was -7.07%.

Staying with this assay, now noted: HD-MB03 medulloblastoma cells, measured here: combo with cisplatin at IC20, at 0.5 µM, stronger effect = higher value.
For the compound `CC(=O)OCC(CCn1cnc2cnc(N)nc21)COC(C)=O`, the inhibition is -14.8%.
Regarding `S=c1nc[nH]c2nc[nH]c12`, the inhibition was -5.54% and 2.44% and -26.8%.
As to `COc1c(N2CCNC(C)C2)c(F)cc2c(=O)c(C(=O)O)cn(C3CC3)c12` (stereo unspecified), the inhibition is -19.6% and 0.97%.
For the compound `CC1COc2c(N3CCN(C)CC3)c(F)cc3c(=O)c(C(=O)O)cn1c23` (stereo unspecified), the inhibition is -27.3% and 2.8% and -2.37%.
`O=C1c2c(O)ccc(O)c2C(=O)c2c(NCCNCCO)ccc(NCCNCCO)c21`: the inhibition was 84.8%.
As to `CS(=O)(=O)OCCCCOS(C)(=O)=O`, the inhibition is -6.85% and 1.19%.
Consider `O=C(O)CCCc1ccccc1`, for which the inhibition is -7.42%.

The next assay is described as follows: UWB1.289 ovarian carcinoma cell growth inhibition, synergistic combos for chromothripsis tumors, BGB or cisplatin combos (AID 1671456).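 Also: cells exposed to compound for four days; 0% = vehicle DMSO and 100% = killing by high DMSO.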 Particulars: UWB1.289 ovarian carcinoma cells, at 0.5 µM, stronger effect = higher value.
On to `CC(=O)OCC(CCn1cnc2cnc(N)nc21)COC(C)=O`, for which the inhibition was 5.6% (inactive).
Regarding `S=c1nc[nH]c2nc[nH]c12`, the inhibition was 57.7% (inactive) and 56.2% (inactive) and 56.1% (inactive).
For the compound `COc1c(N2CCNC(C)C2)c(F)cc2c(=O)c(C(=O)O)cn(C3CC3)c12` (stereo unspecified), the inhibition was -2.27% (inactive) and 6.63% (inactive).
Still for that read-out and setting: the value for `CC1COc2c(N3CCN(C)CC3)c(F)cc3c(=O)c(C(=O)O)cn1c23` (stereo unspecified) was -7.78% (inactive) and 3.9% (inactive) and 3.09% (inactive).
For the compound `O=C1c2c(O)ccc(O)c2C(=O)c2c(NCCNCCO)ccc(NCCNCCO)c21`, the inhibition is 64.9% (inactive).
In the case of `CS(=O)(=O)OCCCCOS(C)(=O)=O`, the inhibition is 4.55% (inactive) and 10.4% (inactive).
Regarding `O=C(O)CCCc1ccccc1`, the inhibition is -4.79% (inactive).

The assay is the same for the next values; noted with them: UWB1.289 ovarian carcinoma cells, measured here: inhibition with BGB combination, at 0.05 µM, stronger effect = higher value.
Regarding `CC(=O)OCC(CCn1cnc2cnc(N)nc21)COC(C)=O`, the inhibition is -6.88%.
Same read-out and setting: the value for `S=c1nc[nH]c2nc[nH]c12` was -14.8% and -13.6% and -15.6%.
For `COc1c(N2CCNC(C)C2)c(F)cc2c(=O)c(C(=O)O)cn(C3CC3)c12` (stereo unspecified), the inhibition is -7.46% and -0.326%.
Still for that read-out and setting: in the case of `CC1COc2c(N3CCN(C)CC3)c(F)cc3c(=O)c(C(=O)O)cn1c23` (stereo unspecified) it was -28.7% and 4.48% and 2.71%; in that of `O=C1c2c(O)ccc(O)c2C(=O)c2c(NCCNCCO)ccc(NCCNCCO)c21`, -29.8%; in that of `CS(=O)(=O)OCCCCOS(C)(=O)=O`, -3.6% and 0.829%.
For `O=C(O)CCCc1ccccc1`, the inhibition is -17.3%.

The same assay, now with this note: UWB1.289 ovarian carcinoma cells, measured here: inhibition with cisplatin combination, at 0.05 µM, stronger effect = higher value.
On to `CC(=O)OCC(CCn1cnc2cnc(N)nc21)COC(C)=O`, for which the inhibition is -9.39%.
With `S=c1nc[nH]c2nc[nH]c12`, the inhibition was -7.08% and -3.38% and -9.93%.
`COc1c(N2CCNC(C)C2)c(F)cc2c(=O)c(C(=O)O)cn(C3CC3)c12` (stereo unspecified): the inhibition was -30.7% and -0.886%.
For `CC1COc2c(N3CCN(C)CC3)c(F)cc3c(=O)c(C(=O)O)cn1c23` (stereo unspecified), the inhibition is -3.9% and 3.6% and -0.825%.
As to `O=C1c2c(O)ccc(O)c2C(=O)c2c(NCCNCCO)ccc(NCCNCCO)c21`, the inhibition is -25.8%.
As for `CS(=O)(=O)OCCCCOS(C)(=O)=O`, the inhibition is 24.9% and -0.011%.
In the case of `O=C(O)CCCc1ccccc1`, the inhibition is -13.9%.

The nature of a further assay: LFS_MB_2R medulloblastoma cell growth inhibition, synergistic combos for chromothripsis tumors, cisplatin combos (AID 1671457).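 Also: cells exposed to compound for four days before readout.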 The conditions noted are these: LFS_MB_2R medulloblastoma cells, at 0.5 µM, stronger effect = higher value.
`CC(=O)OCC(CCn1cnc2cnc(N)nc21)COC(C)=O`: the inhibition was -19.1% (inactive).
Regarding `S=c1nc[nH]c2nc[nH]c12`, the inhibition was -7.19% (inactive) and -1.38% (inactive) and -2.98% (inactive).
For the compound `COc1c(N2CCNC(C)C2)c(F)cc2c(=O)c(C(=O)O)cn(C3CC3)c12` (stereo unspecified), the inhibition is -11.1% (inactive) and 6.57% (inactive).
`CC1COc2c(N3CCN(C)CC3)c(F)cc3c(=O)c(C(=O)O)cn1c23` (stereo unspecified): the inhibition is -19.3% (inactive) and 6.15% (inactive) and -0.77% (inactive).
On the same count and under the same terms, the value for `O=C1c2c(O)ccc(O)c2C(=O)c2c(NCCNCCO)ccc(NCCNCCO)c21` was -5.4% (inactive); that for `CS(=O)(=O)OCCCCOS(C)(=O)=O` was -13.8% (inactive) and 9.5% (inactive); that for `O=C(O)CCCc1ccccc1` was -17.8% (inactive).

Staying with this assay, now noted: LFS_MB_2R medulloblastoma cells, measured here: combination with cisplatin, at 0.5 µM, stronger effect = higher value.
Consider `CC(=O)OCC(CCn1cnc2cnc(N)nc21)COC(C)=O`, for which the inhibition was -22.6%.
In the case of `S=c1nc[nH]c2nc[nH]c12`, the inhibition was -15.5% and -27.1% and 4.18%.
Same read-out and setting: in the case of `COc1c(N2CCNC(C)C2)c(F)cc2c(=O)c(C(=O)O)cn(C3CC3)c12` (stereo unspecified) it was -12.5% and 9.12%; in that of `CC1COc2c(N3CCN(C)CC3)c(F)cc3c(=O)c(C(=O)O)cn1c23` (stereo unspecified), -23.3% and -0.024% and 7.26%; in that of `O=C1c2c(O)ccc(O)c2C(=O)c2c(NCCNCCO)ccc(NCCNCCO)c21`, 20.8%.
Turning to `CS(=O)(=O)OCCCCOS(C)(=O)=O`, the inhibition was -18.7% and -5.75%.
As for `O=C(O)CCCc1ccccc1`, the inhibition is -17.8%.
